Measurements taken from PubChem BioAssay (NCATS).
Records with an inconclusive call do not appear. Values without a mark were called inactive. Active and inactive are the calls of the source. Calls follow the shape of the dose curve; as a rule, active = well fitted cell-killing curve with a large enough effect; inconclusive = small, poorly fitted or top-dose-only effect, or effect the other way; inactive = no such curve, though single readings can be large or run the other way.

Legend:
[1] = Quantitative High-Throughput drug screen in 47 multiple myeloma cell lines against the NCATS MIPE library collection: MM1R_ATCC cell viability assay (AID 1918981); also: nearly all actives have a fitted effect of over 35% in size
Procedure, shortened: (§1)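 Cells were exposed to library compounds for 48 hours, after which ATP was measured by CellTiter-Glo. Signal was taken as median relative luminescence units.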

[2] = Quantitative High-Throughput drug screen in 47 multiple myeloma cell lines against the NCATS MIPE library collection: LP1_DSMZ cell viability assay (AID 1918982); also: nearly all actives have a fitted effect of over 35% in size
Procedure, shortened: as §1

[3] = Quantitative High-Throughput drug screen in 47 multiple myeloma cell lines against the NCATS MIPE library collection: KMS28PE_JCRB cell viability assay (AID 1918983); also: nearly all actives have a fitted effect of over 35% in size
Procedure, shortened: as §1

[4] = Quantitative High-Throughput drug screen in 47 multiple myeloma cell lines against the NCATS MIPE library collection: SKMM1_PLB cell viability assay (AID 1919863); conditions: SKMM1 myeloma viability, CellTiter-Glo ATP, 48 h; viability: active compounds read low; also: nearly all actives have a fitted effect of over 35% in size
Procedure, shortened: as §1

[5] = Quantitative High-Throughput drug screen in 47 multiple myeloma cell lines against the NCATS MIPE library collection: U266_ATCC cell viability assay (AID 1919864); also: nearly all actives have a fitted effect of over 35% in size;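 as to viability (% of DMSO control): 0% = media-only wells without cells and 100% = DMSO-only wells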
Procedure, shortened: as §1

[6] = Quantitative High-Throughput drug screen in 47 multiple myeloma cell lines against the NCATS MIPE library collection: XG6_PLB cell viability assay (AID 1919865); also: nearly all actives have a fitted effect of over 40% in size
Procedure, shortened: as §1

[7] = Quantitative High-Throughput drug screen in 47 multiple myeloma cell lines against the NCATS MIPE library collection: XG1_PLB cell viability assay (AID 1919866); also: nearly all actives have a fitted effect of over 35% in size
Procedure, shortened: as §1

[8] = Quantitative High-Throughput drug screen in 47 multiple myeloma cell lines against the NCATS MIPE library collection: RPMI8226_ATCC cell viability assay (AID 1919871); also: nearly all actives have a fitted effect of over 30% in size
Procedure, shortened: as §1

[9] = Quantitative High-Throughput drug screen in 47 multiple myeloma cell lines against the NCATS MIPE library collection: OPM2_DSMZ cell viability assay (AID 1919872); also: nearly all actives have a fitted effect of over 30% in size
Procedure, shortened: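 qHTS of the MIPE 4.0 collection: 500 myeloma cells/well, 48 h drug exposure at 37C in 5% CO2, then CellTiter-Glo for 5 min at room temperature before luminescence reading.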

[10] = Quantitative High-Throughput drug screen in 47 multiple myeloma cell lines against the NCATS MIPE library collection: KMS11_JCRBsus cell viability assay (AID 1919873); also: nearly all actives have a fitted effect of over 50% in size
Procedure, shortened: as §1

[11] = Quantitative High-Throughput drug screen in 47 multiple myeloma cell lines against the NCATS MIPE library collection: L363_DSMZ cell viability assay (AID 1918984); also: nearly all actives have a fitted effect of over 40% in size
Procedure, shortened: as §1

[12] = Quantitative High-Throughput drug screen in 47 multiple myeloma cell lines against the NCATS MIPE library collection: OCIMY7_PLB cell viability assay (AID 1918987); also: nearly all actives have a fitted effect of over 65% in size
Procedure, shortened: as §1

[13] = Quantitative High-Throughput drug screen in 47 multiple myeloma cell lines against the NCATS MIPE library collection: OCIMY5_PLB cell viability assay (AID 1918988); also: nearly all actives have a fitted effect of over 65% in size
Procedure, shortened: as §1

[14] = Quantitative High-Throughput drug screen in 47 multiple myeloma cell lines against the NCATS MIPE library collection: OPM1_PLB cell viability assay (AID 1918989); also: nearly all actives have a fitted effect of over 40% in size
Procedure, shortened: as §1

[15] = Quantitative High-Throughput drug screen in 47 multiple myeloma cell lines against the NCATS MIPE library collection: VP6_DJ cell viability assay (AID 1919867); also: nearly all actives have a fitted effect of over 40% in size
Procedure, shortened: as §1

[16] = Quantitative High-Throughput drug screen in 47 multiple myeloma cell lines against the NCATS MIPE library collection: UTMC2_PLB cell viability assay (AID 1919868); conditions: CellTiter-Glo ATP luminescence, 48 h; viability (% of DMSO control): at 45.8 µM (top of the series); also: nearly all actives have a fitted effect of over 55% in size;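 as to viability (% of DMSO control): 100% = DMSO-only wells and 0% = media-only wells without cells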
Procedure, shortened: as §1

[17] = Quantitative High-Throughput drug screen in 47 multiple myeloma cell lines against the NCATS MIPE library collection: PCM6_Riken cell viability assay (AID 1919870); also: nearly all actives have a fitted effect of over 30% in size
Procedure, shortened: as §1

[18] = Quantitative High-Throughput drug screen in 47 multiple myeloma cell lines against the NCATS MIPE library collection: KMS28BM_JCRB cell viability assay (AID 1919874); also: nearly all actives have a fitted effect of over 35% in size
Procedure, shortened: as §1

[19] = Quantitative High-Throughput drug screen in 47 multiple myeloma cell lines against the NCATS MIPE library collection: KMS34_JCRB cell viability assay (AID 1918985); also: nearly all actives have a fitted effect of over 40% in size
Procedure, shortened: as §1

[20] = Quantitative High-Throughput drug screen in 47 multiple myeloma cell lines against the NCATS MIPE library collection: PE2_PLB cell viability assay (AID 1919869); also: nearly all actives have a fitted effect of over 35% in size
Procedure, shortened: as §1
Potency is read from the fitted curve at half-maximal effect.

c1ccc2c(CN3CCNCC3)cccc2c1
Potency [1]: inactive
Potency [2]: inactive
Potency [3]: inactive
viability [4]: 106%
Potency [5]: inactive
Potency [6]: inactive
Potency [7]: inactive
Potency [8]: inactive
Potency [9]: inactive
Potency [10]: inactive

Cc1[nH]nc2ccc(-c3cncc(OC[C@@H](N)Cc4c[nH]c5ccccc45)c3)cc12
Potency [1]: 1.48 µM (active)
Potency [2]: 1.66 µM (active)
Potency [11]: inactive
Potency [12]: 26.4 nM (active)
Potency [13]: 0.833 µM (active)
Potency [14]: 1.18 µM (active)
Potency [4]: 5.9 µM (active)
Potency [5]: 0.0833 µM (active)
Potency [6]: 418 nM (active)
Potency [7]: 0.235 µM (active)
Potency [15]: 0.296 µM (active)
Potency [16]: 372 nM (active)
Potency [17]: 0.264 µM (active)
Potency [8]: 3.32 µM (active)
Potency [9]: 14.8 µM (active)
Potency [10]: 372 nM (active)
Potency [18]: 0.296 µM (active)

O=c1[nH]c2ccc(Cl)cc2c(N[C@@H]2CN3CCC2CC3)c1-c1nc2ccccc2[nH]1
Potency [1]: 0.0833 µM (active)
Potency [2]: 3.32 µM (active)
Potency [3]: 2.35 µM (active)
Potency [12]: 59 nM (active)
Potency [14]: 0.0526 µM (active)
Potency [4]: 4.69 µM (active)
Potency [5]: 5.9 µM (active)
Potency [6]: 37.2 nM (active)
Potency [7]: 0.264 µM (active)
Potency [15]: 0.132 µM (active)
Potency [16]: 332 nM (active)
Potency [8]: 5.9 µM (active)
Potency [9]: 5.9 µM (active)
Potency [10]: 235 nM (active)
Potency [18]: 1.32 µM (active)

C[C@@H]1CC[C@@]2(OC1)O[C@H]1C[C@H]3[C@@H]4CC=C5C[C@@H](O[C@@H]6O[C@H](CO)[C@@H](O[C@@H]7O[C@@H](C)[C@H](O)[C@@H](O)[C@@H]7O)[C@H](O)[C@@H]6O[C@@H]6O[C@@H](C)[C@H](O)[C@@H](O)[C@@H]6O)CC[C@]5(C)[C@@H]4CC[C@]3(C)[C@@H]1[C@H]2C
Potency [1]: 2.09 µM (active)
Potency [2]: 2.96 µM (active)
Potency [3]: 2.96 µM (active)
Potency [19]: 1.87 µM (active)
Potency [12]: 3320 nM (active)
Potency [13]: 1.66 µM (active)
Potency [14]: 2.96 µM (active)
Potency [4]: 2.35 µM (active)
Potency [6]: 3720 nM (active)
Potency [7]: 2.64 µM (active)
Potency [15]: 2.96 µM (active)
Potency [16]: 2640 nM (active)
Potency [8]: 2.35 µM (active)
Potency [9]: 2.09 µM (active)
Potency [10]: 2350 nM (active)
Potency [18]: 2.96 µM (active)

CCOC(=O)Nc1ccc(NCc2ccc(F)cc2)cc1N
Potency [1]: inactive
Potency [2]: inactive
Potency [3]: inactive
Potency [12]: 10500 nM (active)
viability [4]: 119%
Potency [5]: 13.2 µM (active)
Potency [7]: 13.2 µM (active)
Potency [15]: 20.9 µM (active)
Potency [20]: inactive
Potency [9]: inactive
Potency [10]: inactive

CC(=Cc1csc(C)n1)[C@@H]1C[C@H]2O[C@@H]2CCC[C@H](C)[C@@H](O)[C@@H](C)C(=O)C(C)(C)[C@@H](O)CC(=O)O1
Potency [1]: inactive
Potency [2]: inactive
Potency [3]: inactive
Potency [19]: inactive
Potency [12]: inactive
Potency [13]: inactive
viability [4]: 81.4%
Potency [6]: inactive
Potency [15]: inactive
Potency [17]: inactive
Potency [8]: inactive
Potency [9]: inactive
Potency [10]: inactive
Potency [18]: inactive

CC=C(C)C(=O)O[C@H]1C(C)=C2[C@@H]3OC(=O)[C@@](C)(O)[C@@]3(O)[C@@H](OC(=O)CCC)C[C@](C)(OC(C)=O)[C@@H]2[C@@H]1OC(=O)CCCCCCC
Potency [1]: 0.0166 µM (active)
Potency [2]: 0.0296 µM (active)
Potency [19]: 0.0166 µM (active)
Potency [12]: 264 nM (active)
Potency [4]: 0.105 µM (active)
Potency [5]: 0.935 µM (active)
Potency [6]: 372 nM (active)
Potency [7]: 0.0469 µM (active)
Potency [15]: 0.0526 µM (active)
Potency [16]: 743 nM (active)
Potency [20]: 264 nM (active)
Potency [8]: 0.0743 µM (active)
Potency [9]: 0.0332 µM (active)
Potency [10]: 33.2 nM (active)
Potency [18]: 0.166 µM (active)

C=C[C@@H]1CN2CCC1C[C@H]2[C@H](O)c1ccnc2ccccc12 (some centres undefined)
Potency [1]: 26.4 µM (active)
Potency [2]: 10.5 µM (active)
Potency [3]: 14.8 µM (active)
Potency [4]: 20.9 µM (active)
Potency [5]: 20.9 µM (active)
Potency [7]: 16.6 µM (active)
Potency [15]: 26.4 µM (active)
Potency [17]: 14.8 µM (active)
Potency [8]: 18.7 µM (active)

CCN1CCN(C(=O)Cc2ccc(Nc3ncc(F)c(Nc4ccc(C(=O)Nc5ccccc5Cl)cc4)n3)cc2)CC1
Potency [1]: 5.9 µM (active)
Potency [2]: 8.33 µM (active)
Potency [19]: 4.18 µM (active)
Potency [12]: 526 nM (active)
Potency [14]: 5.26 µM (active)
Potency [4]: 9.35 µM (active)
Potency [5]: 7.43 µM (active)
Potency [6]: 743 nM (active)
Potency [7]: 1.18 µM (active)
Potency [15]: 2.64 µM (active)
Potency [16]: 1320 nM (active)
Potency [17]: 2.96 µM (active)
Potency [8]: 18.7 µM (active)
Potency [9]: 6.62 µM (active)
Potency [10]: 743 nM (active)
Potency [18]: 1.87 µM (active)

COc1ccc2c(c1)[C@]13CCCCC1C(C2)N(C)CC3 (some centres undefined)
Potency [1]: inactive
Potency [2]: inactive
Potency [3]: inactive
Potency [11]: inactive
Potency [19]: inactive
Potency [14]: inactive
viability [4]: 120%
Potency [5]: inactive
Potency [6]: inactive
Potency [7]: inactive
Potency [16]: inactive
Potency [17]: inactive
Potency [8]: inactive
Potency [9]: inactive
Potency [10]: inactive

COc1ccc2c(c[n+](C)c3c4cc5c(cc4ccc23)OCO5)c1OC
Potency [1]: 2.35 µM (active)
Potency [2]: 14.8 µM (active)
Potency [3]: 4.69 µM (active)
Potency [11]: 4.18 µM (active)
Potency [12]: 2960 nM (active)
Potency [13]: 2.09 µM (active)
Potency [4]: 5.9 µM (active)
Potency [5]: 5.9 µM (active)
Potency [6]: 5260 nM (active)
Potency [7]: 2.64 µM (active)
Potency [15]: 2.96 µM (active)
Potency [16]: 5260 nM (active)
Potency [8]: 8.33 µM (active)
Potency [9]: 9.35 µM (active)
Potency [10]: 3320 nM (active)
Potency [18]: 2.96 µM (active)
